Measurements taken from PubChem BioAssay.
“And” between values parts separate entries of the source, which are not always exact repeats. Equal values may be shown once. The source made the active and inactive calls.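 How the source made its calls, unless noted: active means thallium flux through the channel raised or lowered by more than 3 SD from vehicle-only wells, actives on both sides; inactive means the rest.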

Assays:
[1] = liver-stage malaria parasite growth inhibition, primary screen, cell-based, HepG2, luciferase luminescence, HepG2 viability (AID 624349; in the data active means parasite load remaining mostly below about 12%, no sharp cut-off; inactive means mostly above about 10%;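 further: 100% = mean of DMSO negative control wells on the same plate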); settings: P. berghei liver stage in HepG2, luciferase luminescence, concentration not given here; parasite load remaining: stronger effect = lower value; viability: measured here: HepG2 viability without parasites
[2] = Cy5 fluorescence interference with SSB-bound oligo, artefact control for HCV NS3 helicase inhibitor project, biochemical, NIH Clinical Collection, E. coli SSB (AID 743268; call rule not given here)
[3] = test system: Hepatitis C virus NS3 helicase; experiment: HCV NS3 helicase inhibitors, primary screen, biochemical, fluorescence polarization, NIH Clinical Collection (AID 743270; call rule not given here); settings: NS3 helicase binding to Cy5-dT15 DNA, stronger effect = higher value, concentration not given here
[4] = target: Single-stranded DNA-binding protein (Escherichia coli (strain K12)) (UniProt P0AGE0); experiment: E. coli SSB displacement from DNA, counter-screen for HCV NS3 helicase inhibitor project, biochemical, fluorescence polarization, NIH Clinical Collection (AID 743271; in the data active means inhibition above about 28%); settings: stronger effect = higher value, concentration not given here
[5] = fluorescence interference in NS3h assay format, artefact control for HCV NS3 helicase inhibitor project, biochemical, NIH Clinical Collection (AID 743272; call rule not given here;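 further: HCV NS3 helicase with a Cy5 labelled single stranded DNA probe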); settings: fluorescence interference counterscreen, stronger effect = lower value
[6] = modulation of C. elegans fzo-1 (AID 1259413; call rule not given here;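 further: fzo-1 mutant C. elegans worms in liquid wells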); settings: C. elegans fzo-1 modulator screen, mean read-out; stronger effect = higher value
[7] = sensitizers of A549 cells to miR-34 induction, primary screen, imaging, A549 dox-inducible miR-34, nuclei and caspase counts (AID 1347080;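 active means compounds whose cell count with miR-34 switched on is under 0.7 times the count with it off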); settings: A549 miR-34 inducible, Hoechst nuclei count, 48 h
[8] = viability rescue of complex I mutant cybrids, primary screen, cell-based, galactose medium, ATP luminescence (AID 1645843;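 active means z-score of at least 1.8 in each of two replicates, scored against plate mean and spread of sample wells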;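 further: positive z means more ATP and so rescue of galactose-driven cybrid death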); settings: complex I mutant cybrid cells, 72 h, stronger effect = higher value
F380Y = experiment: modulators of BK channel variants, profiling panel, selectivity assay, cell-based, U2OS BacMam, thallium flux, beta subunits (AID 1259406); settings: at 30 µM;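 further: initial slope of Thallos dye fluorescence rise after thallium is added; log ratio against the mean of 0.3% DMSO vehicle wells on the same plate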
F380Y/beta1 = experiment: as above; settings: at 30 µM
F380Y/beta2Delta = experiment: as above; settings: at 30 µM
F380Y/beta4 = experiment: as above; settings: at 30 µM
[9] = target: Calcium-activated potassium channel subunit alpha-1 (Homo sapiens) + Leucine-rich repeat-containing protein 26 (Homo sapiens) (UniProt Q12791+Q2I0M4); experiment: as above; settings: F380Y/Slo1WT/gamma1, at 30 µM
R275C = experiment: as above; settings: at 30 µM
R275C/beta1 = experiment: as above; settings: at 30 µM
R275C/beta2Delta = experiment: as above; settings: at 30 µM
R275C/beta4 = experiment: as above; settings: at 30 µM
R275C/Slo1WT/beta2 = experiment: as above; settings: at 30 µM
[10] = survival rescue of mitochondrial mutant cells in low glucose, primary screen, MELAS cybrids, Rieske KO mouse fibroblasts, CellTiter-Glo (AID 1508586;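 active means mean z-score across replicates of 1.96 or higher in either the MELAS or the Rieske mutant cell line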;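 further: z relative to plate mean and SD of compound and empty wells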)
[11] = stronger effect = lower value, cell number ratio, induced over uninduced
[12] = measured here: relative caspase fold change +Dox/-Dox
[13] = measured here: total cells with miR-34 induction, stronger effect = lower value
[14] = measured here: total cells without miR-34 induction
[15] = MELAS cybrid survival, CellTiter-Glo 48 h, stronger effect = higher value
[16] = Rieske KO mouse fibroblast survival, CellTiter-Glo 72 h

Calcium-activated potassium channel subunit alpha-1 (Homo sapiens) + Leucine-rich repeat-containing protein 26 (Homo sapiens), sequence (Q2I0M4 whole entry, looked up, one chain of several): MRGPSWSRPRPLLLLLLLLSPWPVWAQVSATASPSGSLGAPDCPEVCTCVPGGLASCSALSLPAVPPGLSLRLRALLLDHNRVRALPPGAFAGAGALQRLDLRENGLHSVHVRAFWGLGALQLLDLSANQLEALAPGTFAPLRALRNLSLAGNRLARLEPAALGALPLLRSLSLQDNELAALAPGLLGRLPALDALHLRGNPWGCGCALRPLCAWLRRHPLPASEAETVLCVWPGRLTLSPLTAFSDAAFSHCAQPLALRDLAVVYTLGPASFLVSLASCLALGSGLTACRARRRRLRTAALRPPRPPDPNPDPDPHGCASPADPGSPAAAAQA

CC(N)(Cc1ccc(O)c(O)c1)C(=O)O (stereo unspecified)
87.8%: viability [1]
9680 and 9750: cell count [7, 14]
active: fluorescence ratio [2] 0.1 | log fold change Tl+ flux (R275C/Slo1WT/beta2) -0.125
0.522 and 3.64: fold change [7, 12]
9990 and 9950: cell count [7, 13]
inactive: parasite load remaining [1] 67.7% | inhibition [3] -3.18% | inhibition [4] -0.48% | fluorescence ratio [5] 0.96 | mean signal [6] 264 | fold change [7, 11] 1.03 and 1.02 | z-score [8] -1.27 and -1.07 | log fold change Tl+ flux (F380Y) -0.0268 | log fold change Tl+ flux (F380Y/beta1) -0.0706 | log fold change Tl+ flux (F380Y/beta2Delta) -0.0381 | log fold change Tl+ flux (F380Y/beta4) -0.00847 | log fold change Tl+ flux [9] -0.0181 | log fold change Tl+ flux (R275C) -0.0316 | log fold change Tl+ flux (R275C/beta1) -0.0727 | log fold change Tl+ flux (R275C/beta2Delta) -0.00349 | log fold change Tl+ flux (R275C/beta4) -0.0805

CC1CNc2c(cccc2S(=O)(=O)N[C@@H](CCCN=C(N)N)C(=O)N2CC[C@@H](C)C[C@@H]2C(=O)O)C1 (stereo partly specified)
75.9% and 68%: viability [1]
1.15: fold change [7, 12]
11700: cell count [7, 14]
10400: cell count [7, 13]
inactive: parasite load remaining [1] 91.7% and 25.6% | fluorescence ratio [2] 1.01 | inhibition [3] -2.77% | inhibition [4] -0.1% | fluorescence ratio [5] 0.96 | mean signal [6] 269 | fold change [7, 11] 0.891 | z-score [10, 15] -0.605 and 0.47 | z-score [8] 0.59 | log fold change Tl+ flux (F380Y) -0.00418 | log fold change Tl+ flux (F380Y/beta1) 0.00744 | log fold change Tl+ flux (F380Y/beta2Delta) 0.0133 | log fold change Tl+ flux (F380Y/beta4) 0.00267 | log fold change Tl+ flux [9] -0.0355 | log fold change Tl+ flux (R275C) -0.0227 | log fold change Tl+ flux (R275C/beta1) -0.0183 | log fold change Tl+ flux (R275C/beta2Delta) -0.0418 | log fold change Tl+ flux (R275C/beta4) -0.0138 | log fold change Tl+ flux (R275C/Slo1WT/beta2) 0.0382
-0.277 and -0.497: z-score [10, 16]

Nc1ccn([C@@H]2CS[C@H](CO)O2)c(=O)n1
inactive: parasite load remaining [1] 60.8% and 120% | mean signal [6] 246 | fold change [7, 11] 0.962 | z-score [10, 15] -0.0861 | z-score [8] 1.21 | log fold change Tl+ flux (F380Y) 0.00141 and 0.0147 | log fold change Tl+ flux (F380Y/beta1) -0.0646 and -0.0414 | log fold change Tl+ flux (F380Y/beta2Delta) -0.00742 and 0.0531 | log fold change Tl+ flux (F380Y/beta4) -0.0496 and -0.00739 | log fold change Tl+ flux [9] 0.0127 and 0.0118 | log fold change Tl+ flux (R275C) -0.0937 and 0.0141 | log fold change Tl+ flux (R275C/beta1) -0.00105 and 0.0176 | log fold change Tl+ flux (R275C/beta2Delta) 0.0208 and -0.0112 | log fold change Tl+ flux (R275C/beta4) 0.00653 and -0.00304 | log fold change Tl+ flux (R275C/Slo1WT/beta2) 0.00916 and -0.0234
1.73: fold change [7, 12]
121% and 70.7%: viability [1]
10700: cell count [7, 13]
11100: cell count [7, 14]
0.0484: z-score [10, 16]

CC1(C)SC2C(NC(=O)C(N)c3ccccc3)C(=O)N2C1C(=O)O (stereo unspecified)
1.56: fold change [7, 12]
inactive: parasite load remaining [1] 64.5% | fluorescence ratio [2] 1.05 | inhibition [3] -3.18% | inhibition [4] -3.53% | fluorescence ratio [5] 1.03 | mean signal [6] 248 | fold change [7, 11] 0.924 | z-score [8] 0.46 | log fold change Tl+ flux (F380Y) 0.0123 | log fold change Tl+ flux (F380Y/beta1) -0.00858 | log fold change Tl+ flux (F380Y/beta2Delta) -0.029 | log fold change Tl+ flux (F380Y/beta4) -0.0312 | log fold change Tl+ flux [9] 0.0123 | log fold change Tl+ flux (R275C) 0.0182 | log fold change Tl+ flux (R275C/beta1) -0.0441 | log fold change Tl+ flux (R275C/beta2Delta) 0.02 | log fold change Tl+ flux (R275C/beta4) -0.0148 | log fold change Tl+ flux (R275C/Slo1WT/beta2) -0.0117
9300: cell count [7, 13]
10100: cell count [7, 14]
97.1%: viability [1]

CN1CCC[C@H]1c1cccnc1
1.38 and 3.3: fold change [7, 12]
92.8% and 95.3% and 105%: viability [1]
11100 and 11800: cell count [7, 13]
11100 and 13400: cell count [7, 14]
inactive: parasite load remaining [1] 58.8% and 68.1% and 77.4% | fluorescence ratio [2] 1.1 | inhibition [3] -3.18% | inhibition [4] -0.48% | fluorescence ratio [5] 0.97 | mean signal [6] 289 | fold change [7, 11] 1 and 0.879 | z-score [8] 1.02 | log fold change Tl+ flux (F380Y) 0.0275 | log fold change Tl+ flux (F380Y/beta1) 0.0102 | log fold change Tl+ flux (F380Y/beta2Delta) 0.027 | log fold change Tl+ flux (F380Y/beta4) 0.0603 | log fold change Tl+ flux [9] -0.0145 | log fold change Tl+ flux (R275C) 0.033 | log fold change Tl+ flux (R275C/beta1) 0.0044 | log fold change Tl+ flux (R275C/beta2Delta) 0.0329 | log fold change Tl+ flux (R275C/beta4) -0.0173 | log fold change Tl+ flux (R275C/Slo1WT/beta2) -0.00315

O=C1C(c2c(O)[nH]c3ccccc23)=Nc2ccccc21
inactive: parasite load remaining [1] 27.8% | fluorescence ratio [2] 1.08 | inhibition [4] 18.4% | fluorescence ratio [5] 1.13 | mean signal [6] 275 | fold change [7, 11] 0.964 and 0.92 and 0.909 | z-score [10, 15] -0.237 | z-score [8] -0.25 | log fold change Tl+ flux (F380Y) 0.00735 | log fold change Tl+ flux (F380Y/beta1) 0.00413 | log fold change Tl+ flux (F380Y/beta2Delta) -0.012 | log fold change Tl+ flux (F380Y/beta4) 0.0357 | log fold change Tl+ flux [9] -0.019 | log fold change Tl+ flux (R275C) 0.0422 | log fold change Tl+ flux (R275C/beta1) 0.013 | log fold change Tl+ flux (R275C/beta2Delta) -0.00188 | log fold change Tl+ flux (R275C/beta4) 0.0134 | log fold change Tl+ flux (R275C/Slo1WT/beta2) 0.0591
9240 and 5320 and 8410: cell count [7, 14]
8910 and 4890 and 7650: cell count [7, 13]
67.8%: viability [1]
active: inhibition [3] 26.5%
-0.638: z-score [10, 16]
1.03 and 0.816 and 0.7: fold change [7, 12]

CCOC(=O)CCC(=O)OC1C(OC2C(C)C(OC3CC(C)(OC)C(O)C(C)O3)C(C)C(=O)OC(CC)C(C)(O)C(O)C(C)C(=O)C(C)CC2(C)O)OC(C)CC1N(C)C (stereo unspecified)
active: log fold change Tl+ flux (R275C) -0.135
10900: cell count [7, 14]
1.93: fold change [7, 12]
inactive: parasite load remaining [1] 56% | fluorescence ratio [2] 1.07 | inhibition [3] 0.45% | inhibition [4] 0.29% | fluorescence ratio [5] 0.98 | mean signal [6] 242 | fold change [7, 11] 0.96 | z-score [8] 0.77 | log fold change Tl+ flux (F380Y) -0.00772 | log fold change Tl+ flux (F380Y/beta1) 0.06 | log fold change Tl+ flux (F380Y/beta2Delta) -0.0119 | log fold change Tl+ flux (F380Y/beta4) -0.0302 | log fold change Tl+ flux [9] -0.0035 | log fold change Tl+ flux (R275C/beta1) 0.019 | log fold change Tl+ flux (R275C/beta2Delta) -0.0301 | log fold change Tl+ flux (R275C/beta4) -0.00612 | log fold change Tl+ flux (R275C/Slo1WT/beta2) 0.000174
94.7%: viability [1]
10400: cell count [7, 13]
